Structures are written as SMILES. This is part of a sample that, as a whole, favours compounds with a hit. Of some 83,000 tested, about 20% had one in any assay.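 Note: values are percent growth. 100 is the growth of untreated cells, values between 100 and 0 indicate rising inhibition; between -100 and 0 indicates cell death.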 A number with no mark means an inactive call. Active and inactive are the calls of the source. How the source made its calls: active means growth percent below 10; inactive means the rest.

These results are taken from PubChem BioAssay (NCI).

Test systems include T-47D breast; BT-549 breast; MDA-MB-435 melanoma; SW-620 colon; MCF7 breast; HCT-116 colon; HCC-2998 colon; KM12 colon.
What all share (assay): NCI-60 one-dose screen, 48 h (100 = growth as untreated, 0 = no growth, -100 = all killed)
Conditions in all cases: 10 µM unless noted

With `CC(C)=CCCC(C)c1ccc(C)c2c1OCN(CCCCCO)C2` (configuration not stated), the growth in the test with T-47D breast is 88.1%; in the test on BT-549 breast, 72.1%; in the test on MDA-MB-435 melanoma, 97.1%; in the test on SW-620 colon, 94.9%; in the test with MCF7 breast, 88.7%; in the test on HCT-116 colon it was 68.6%. Moreover, the growth in the test on HCC-2998 colon was 73.5%.
For `O=C(Nc1cccc(-c2ccc(Cl)c(C(F)(F)F)c2)c1)C1CCN(Cc2cccc3cccnc23)CC1`, the growth in the test with T-47D breast is -55.8% (active); in the test on BT-549 breast, 63.5%; in the test on MDA-MB-435 melanoma it was -83.7% (active); in the test with SW-620 colon, -83% (active); in the test on MCF7 breast, -89.9% (active); in the test with HCT-116 colon, -75% (active). Besides, the growth with HCC-2998 colon was -83.5% (active).
With `CC1(C)CC(=O)C2=C(C1)N(c1ccc(OC(F)(F)F)cc1)C(N)=C(C#N)C2c1ccc(Br)cc1F` (configuration not stated), the growth in the test with T-47D breast was 78.9%; in the test with BT-549 breast, 69.1%; in the test on MDA-MB-435 melanoma it was 93.1%; in the test with SW-620 colon, 69.9%; with MCF7 breast, 83.3%; with HCT-116 colon, 46.7%. Besides, the growth with HCC-2998 colon was 88.4%.
As for `O=C1NC(=O)C(Cc2ccc(OCc3ccc(-c4ccc(Cl)cc4Cl)cc3)cc2)S1` (configuration not stated), the growth in the test with T-47D breast was 16.1%; in the test with BT-549 breast, 37.9%; in the test on MDA-MB-435 melanoma, 24.5%; with SW-620 colon it was 67.9%; in the test with MCF7 breast, 28.5%; in the test with HCT-116 colon it was 38.6%. Also, the growth in the test on HCC-2998 colon was 60.8%.
Turning to `COc1ccc(CN2c3ccccc3Sc3ccccc32)cc1F`, the growth was 49.7% with T-47D breast; 49.9% with BT-549 breast; -33.5% (active) with MDA-MB-435 melanoma; 23.8% in the test on SW-620 colon; 16% with MCF7 breast; 8.54% (active) in the test on HCT-116 colon. In addition, the growth in the test with HCC-2998 colon is 17.8%.
For `CC(C)C1=NOC(=O)C1=Cc1cn(-c2ccccc2)nc1-c1ccc(F)cc1`, the growth in the test with T-47D breast was 76.9%; with BT-549 breast it was 121%; in the test with MDA-MB-435 melanoma, 77.4%; in the test on SW-620 colon, 61.2%; in the test with MCF7 breast it was 50.8%; in the test with HCT-116 colon, 32.4%. Also, the growth in the test on HCC-2998 colon was 79.8%.
For the compound `Oc1c(Br)cc(Br)c2ccc(Cn3cc(-c4ccccc4C(F)(F)F)nn3)nc12`, the growth was 83.8% with T-47D breast; 107% in the test with BT-549 breast; 93.1% with MDA-MB-435 melanoma; 73.5% in the test on SW-620 colon; 71.5% with MCF7 breast; 49.1% in the test on HCT-116 colon. In addition, the growth in the test with HCC-2998 colon is 110%.
Regarding `C=C1C(=O)O[C@H]2[C@H]1CC/C(COC(=O)NCc1ccc(Cn3c(=O)sn(CCCCC)c3=O)cc1)=C\CC[C@@]1(C)O[C@@H]21`, the growth in the test on T-47D breast is 0.543% (active); in the test on BT-549 breast it was 42.5%; in the test with MDA-MB-435 melanoma, 25.7%; in the test on SW-620 colon, -61.1% (active); with MCF7 breast it was 6.29% (active); in the test with HCT-116 colon, -12.3% (active). Also, the growth in the test on HCC-2998 colon was 94.6%.
For `Cc1cc(S(=O)(=O)/N=C(\N)n2nc(C)c(C)c2C)c(SCc2ccccc2)cc1Cl`, the growth with T-47D breast is 53%; in the test with BT-549 breast, 112%; in the test on MDA-MB-435 melanoma it was 27%; in the test on SW-620 colon, 75.4%; in the test with MCF7 breast, 70.8%; in the test on HCT-116 colon it was 62%. Also, in the test with HCC-2998 colon, the growth is 56.9%.
With `Nc1n[nH]c2cccc(C#Cc3cccc(C(=O)Nc4cc(C(F)(F)F)cc(C(F)(F)F)c4)c3)c12`, the growth in the test on T-47D breast was 73.9%; in the test with BT-549 breast, 98.6%; with MDA-MB-435 melanoma, 47.6%; in the test with SW-620 colon it was 78.6%; with MCF7 breast it was 65.5%; in the test with HCT-116 colon it was 35.3%. In the test on HCC-2998 colon, the growth is 80.3%.
Turning to `COc1ccc(/C=C(\C#N)n2nnc3cc(F)c(F)cc32)cc1`, the growth in the test with T-47D breast is 23.1%; in the test on BT-549 breast, 32.2%; with MDA-MB-435 melanoma, -54% (active); in the test with SW-620 colon it was 14.9%; in the test on MCF7 breast, 22.1%; in the test with HCT-116 colon it was 28%. Besides, the growth with HCC-2998 colon was 69.3%.
With `CNc1nnc2n(-c3ccccc3)c(=O)c3cnn(-c4ccccc4)c3n12`, the growth in the test with T-47D breast is 37.1%; with BT-549 breast, 74%; with MDA-MB-435 melanoma, 98.2%; in the test with SW-620 colon, 105%; with MCF7 breast, 86.7%; with HCT-116 colon, 77.7%. For the same compound, the growth in the test on HCC-2998 colon was 112%.
Consider `COc1cc2nc3cc([N+](=O)[O-])ccc3c(NCCNCC(C)O)c2cc1OC` (configuration not stated), for which the growth was -7.36% (active) in the test with T-47D breast; -40.5% (active) with BT-549 breast; -87.6% (active) in the test with MDA-MB-435 melanoma; -4.13% (active) in the test with SW-620 colon; -13.3% (active) in the test on MCF7 breast; -18.8% (active) in the test with HCT-116 colon. The growth in the test with HCC-2998 colon is -47.8% (active).
Consider `COc1ccc(/C=N\Nc2nc(SCCC(C)C)nc(-c3ccc(OC)cc3)c2C#N)cc1`, for which the growth is 23.1% in the test with T-47D breast; 93.1% in the test with BT-549 breast; 71.2% in the test with MDA-MB-435 melanoma; 49.6% in the test on SW-620 colon; 63.5% in the test with MCF7 breast; 21.1% in the test with HCT-116 colon. Further, the growth with HCC-2998 colon was 82.1%.
Take `Nc1nc2ccccc2c2c1S(=O)(=O)c1ccc(Cl)cc1C2=O`: the growth was -0.213% (active) in the test on T-47D breast; 24.3% in the test on BT-549 breast; 20.5% in the test on MDA-MB-435 melanoma; 2.06% (active) in the test with SW-620 colon; 9.68% (active) in the test on MCF7 breast; 1.05% (active) with HCT-116 colon. For the same compound, the growth with HCC-2998 colon is 41.5%.
Turning to `O=C(NCCNc1nccc(Nc2ccc(S(=O)(=O)Nc3ccccn3)cc2)n1)c1cccc([N+](=O)[O-])c1`, the growth with T-47D breast is 89%; with BT-549 breast, 96.9%; with MDA-MB-435 melanoma, 103%; with SW-620 colon, 102%; in the test with MCF7 breast, 88.5%; with HCT-116 colon it was 90.4%. The growth in the test with HCC-2998 colon was 109%.
Take `N#Cc1nc(-c2ccccc2)oc1S(=O)(=O)N1CCN(c2ccccc2)CC1`: the growth with T-47D breast was 91.1%; in the test on BT-549 breast it was 90.8%; in the test on MDA-MB-435 melanoma, 86.3%; with SW-620 colon it was 64.1%; in the test on MCF7 breast, 51.5%; in the test with HCT-116 colon, 44.9%. Moreover, the growth with HCC-2998 colon is 102%; with KM12 colon, 104%.
`Nc1ncnc2c1c(-c1cccc(Cl)c1)nn2CC(=O)N1CCOCC1`: the growth in the test on T-47D breast is 105%; with BT-549 breast, 97.2%; in the test with MDA-MB-435 melanoma it was 104%; in the test on SW-620 colon, 106%; in the test on MCF7 breast it was 94.9%; in the test on HCT-116 colon, 101%. Further, in the test with HCC-2998 colon, the growth is 110%.
